Screening data as filed in PubChem.
Hits are enriched below; roughly 19% of the tested compounds scored in any of these assays.
TDP1 block: blocks human tyrosyl-DNA phosphodiesterase 1. recombinant TDP1, AlphaScreen DNA substrate cleavage. Potency, µM (top dose mostly 130 µM), for the others: at the top dose activity change, negative = inhibition, usual class: inhibitors. 350,000 compounds, 0.28% hits; further: nearly all actives have a fitted effect of over 40% in size
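Tdp1 1 nM final; 15 min RT w/ cpd; substrate 15 nM, 5 min; beads 10 ug/ml, 10 min; AlphaScreen read. Neg ctrl: no enzyme.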
TDP1 cell noCPT: qHTS for Inhibitors of human tyrosyl-DNA phosphodiesterase 1 (TDP1): qHTS in cells in absence of CPT | Potency, µM (top dose mostly 46.2 µM), for inactives: at the highest dose activity change, negative = growth inhibition, usual class: inhibitors | AID 686978, 2013 | 420,000 compounds, 15% hits | DT40 Tdp1-/- hTDP1 cells, no CPT, ATP luminescence, 48 h; further: nearly all actives have a fitted effect of over 55% in size
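A cellular qHTS used chicken DT40 cells lacking endogenous Tdp1 but carrying stably transfected human TDP1. Compounds were applied without camptothecin, and cell growth kinetics were judged by ATP-dependent luminescence after ≥48 hr.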
DT40 TDP1 CPT: DT40-hTDP1 cell growth loss with CPT; Potency, µM (doses to about 46.2 µM), for the others: top-dose activity change, negative = growth inhibition, most hits filed as inhibitors; 420,000 compounds, 12% hits; AID 686979; chicken DT40 Tdp1-/-;hTDP1 cells + 20 nM CPT, ATP luminescence, 48 h; further: nearly all actives have a fitted effect of over 55% in size
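Chicken DT40 Tdp1-/- cells complemented with human TDP1, 400 cells/well, exposed to compounds plus 20 nM camptothecin for at least 48 h at 37 C; viability read as ATP content by CellTiter-Glo luminescence.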
VP16 counter: inhibits Gal4-VP16 luciferase reporter, ROR gamma counter-screen; Potency, µM (series often up to 53.6 µM), for inactives: at the highest dose activity, negative = inhibition, most hits filed as inhibitors; Drosophila S2 Gal4-VP16 UAS-luciferase, luminescence, 20 h; 310,000 compounds, 3.5% hits;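 further: Gal4-VP16 expression switched on by copper sulfate through the metallothionein promoter; nearly all actives have a fitted effect of over 50% in size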
RORgamma inh: ROR gamma (mouse) transcription inhibition; P51450; Drosophila S2 Gal4-RORgamma UAS-luciferase reporter, 20 h; Potency, µM (highest dose often 53.6 µM), inactives show at the highest dose activity change, negative = inhibition, actives largely listed as inhibitors; 310,000 compounds, 5.4% hits; AID 2551; further: nearly all actives have a fitted effect of over 60% in size
Target sequence (P51450 whole entry, looked up, the tested form may be a part): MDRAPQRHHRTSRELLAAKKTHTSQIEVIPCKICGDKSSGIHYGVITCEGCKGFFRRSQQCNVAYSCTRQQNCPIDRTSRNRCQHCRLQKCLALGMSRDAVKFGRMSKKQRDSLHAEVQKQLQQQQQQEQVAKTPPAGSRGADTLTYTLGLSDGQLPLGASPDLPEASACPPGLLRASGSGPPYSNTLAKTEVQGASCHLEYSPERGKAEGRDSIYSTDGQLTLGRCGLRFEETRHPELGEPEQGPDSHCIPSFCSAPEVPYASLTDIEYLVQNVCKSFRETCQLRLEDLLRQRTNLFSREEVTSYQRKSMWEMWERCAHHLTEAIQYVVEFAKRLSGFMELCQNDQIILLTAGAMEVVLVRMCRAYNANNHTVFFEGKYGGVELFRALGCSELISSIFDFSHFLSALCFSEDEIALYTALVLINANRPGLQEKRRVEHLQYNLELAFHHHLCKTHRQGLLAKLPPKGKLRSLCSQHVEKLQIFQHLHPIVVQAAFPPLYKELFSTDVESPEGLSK
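Stable Schneider cell line, Gal4 DNA-binding domain fused to ROR gamma, UAS-luciferase. Cmpd 1 hr RT → CuSO4 700 uM final → 20 hr RT → luciferase reagent 10 min → luminescence.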
Active calls of the source: *; ? = inconclusive; / = not tested or not shown; [ ] = remark or other dose. The call rests on the fitted dose curve; in most records, active means well fitted curve in the direction sought with a large enough effect; inconclusive means small, poorly fitted or top-dose-only effect, or another doubt; inactive means no such curve, though single readings can be large; an effect the other way counts as inactive or inconclusive. On the % scale 0 is the no-effect control and ±100 the full control effect; potency means the concentration at half of the fitted maximal effect.

SMILES	TDP1 block	TDP1 cell noCPT	DT40 TDP1 CPT	VP16 counter	RORgamma inh
O=C(CSc1nc2c([nH]c3ccccc32)c(=O)n1-c1ccc(F)cc1)NC1CCCCC1	2%	?	15µM*	/	/
Cc1sc2ccccc2[n+]1Cc1ccccc1	/	1.1µM*	0.79µM*	/	/
CC(C)(C)c1nc(CN2CCOCC2)ccc1O	0%	-17%	-11%	-12%[0.365 µM]	?
COc1cccc(-c2nnc(-c3ccc(C(F)(F)F)cc3)o2)c1OC	-5%	21µM*	?	19%	?
CCCCn1nnnc1C(c1cc2ccccc2o1)N(CCC#N)Cc1ccccc1 (configuration not stated)	/	?	16µM*	/	/
COc1cccc(-n2cc(C(=O)Oc3ccc(F)cc3)c3ccccc3c2=O)c1	3%	?	?	/	/
CCN(CC)S(=O)(=O)c1cc(NC(=O)CSCc2c(C)noc2C)ccc1C	1%	?	?	/	/
Cc1cc(NS(=O)(=O)c2ccc(NC(=O)c3cc4ccccc4o3)cc2)no1	2%	/	/	-9%	24%
COc1ccc(S(=O)(=O)CC2(O)CCN(C(=O)C(C)(C)C)CC2)cc1	3%	6%	2%	-10%	-5%
Cc1ccc(CNC(=O)c2oc3c(c2C)-c2nn(Cc4ccc(Cl)cc4)cc2CC3)cc1	1%	9.2µM*	10µM*	/	/
O=C(NCCc1ccccc1)C(=O)NCC1OCCN1S(=O)(=O)c1ccc(Br)cc1 (configuration not stated)	2%	16µM*	?	-9%	33%
CCOc1ccc(CNC(=O)c2ccccc2NC(=O)c2nsc3ccccc23)cc1	3%	18µM*	21µM*	/	/
Cc1ccc(Nc2c3c(nc4ccccc24)CCC3)cc1F	3%	16µM*	21µM*	/	/
C=CCn1c2ccccc2c(=O)c2cc(C#CC[C@@H](C)O)ccc21	-7%	10µM*	8.2µM*	/	/
COc1ccc(CNC(=O)COC(=O)/C=C/c2cccs2)cc1	-3%	-16%	7%	-9%	-7%
BrC(=C\c1ccccc1)/C=N/N1CCN(c2ccccn2)CC1	6%	2.6µM*	0.33µM*	?	?
O=C(NCc1ccccc1)C1CCN(S(=O)(=O)c2cccc3cccnc23)CC1	5%	-9%	-18%	-7%	-7%
COc1ccc(NC(=O)CCn2c(=O)c3cccn3c3cccnc32)c(OC)c1	8%	15µM*	?	/	/
CCCc1ccc(Oc2c(-c3ccc(O)c(C)c3O)n[nH]c2C)cc1	6%	?	-18%	?	18µM*
C[C@@H]1CN([C@H](C)CO)C(=O)c2cccc(NC(=O)NC3CCCCC3)c2O[C@@H]1CN(C)C(=O)Nc1ccc(C(F)(F)F)cc1	3%	?	16µM*	/	/
O=C(CN1C(=O)c2cccc3cccc1c23)Nc1ccc(S(=O)(=O)Nc2nccs2)cc1	7%	16%	-12%	1%	-1%
COc1ccccc1NS(=O)(=O)c1ccc(NN=C2CCCC2)c([N+](=O)[O-])c1	11%	16µM*	18µM*	18µM*	?
CCOC(=O)c1sc(NC(=O)c2cc(-c3ccc(C)cc3)nc3ccccc23)c(C#N)c1C	4%	16µM*	21µM*	-10%	35%
CCN(CC)S(=O)(=O)c1cccc(NC(=O)c2ccc(Br)cc2)c1	5%	21µM*	?	-12%	?
NC(Cc1ccccc1)c1csc(NC(=O)Nc2ccccc2Oc2ccccc2)n1 (configuration not stated)	/	21µM*	-110%	/	/
SMILES	TDP1 block	TDP1 cell noCPT	DT40 TDP1 CPT	VP16 counter	RORgamma inh
CC[C@@H](C)[C@H](CNC)NC[C@@H](Cc1cccc2ccccc12)NCCc1cccc(C(F)(F)F)c1	/	?	23µM*	?	13µM*
Cc1ccc(C(O)(c2ccccc2)c2ccccc2C(C)N(C)C)c(C)c1 (configuration not stated)	2%	18µM*	?	-28%	-24%
O=C(CCCn1cnc([N+](=O)[O-])n1)Nc1cccc(Cl)c1Cl	3%	-3%	-25%	-10%	-5%[10 µM]
COCCN(Cc1ccccc1)C(=O)c1cccc(S(=O)(=O)N2CCN(c3ccc(F)cc3)CC2)c1	/	18µM*	?	/	/
CCS(=O)(=O)c1ncc(N(Cc2ccco2)Cc2sccc2C)c(C(=O)Nc2ccc(C)cc2C)n1	7%	?	?	/	/
CC(C)(C)c1ccc(C2(C)NC(=O)N(CC(=O)NC3CCS(=O)(=O)C3)C2=O)cc1 (configuration not stated)	0%	-5%	-17%	/	/
Cc1ccc(B(O)O)cc1	2%	-11%	?	2%	0%
CCOc1ccc(NC(=O)CCc2c(C)nc3c(c(C)nn3-c3ccccc3)c2C)cc1	3%	-22%	-24%	/	/
COc1ccccc1CN(C)CC(=O)NC1CCCc2ccccc21 (configuration not stated)	-1%	?	15µM*	-9%	-5%
Cc1oc2ncn(CC(C)C)c(=O)c2c1C(=O)NCCc1ccccc1	2%	16µM*	?	/	/
O=C1C2C3C=CC(C3)C2C(=O)N1Nc1ccc([N+](=O)[O-])cc1[N+](=O)[O-] (configuration not stated)	/	13%	3%	1%	-8%
COCCCNC(=O)CSc1nc2cc(C(=O)NCCOC)ccc2c(=O)n1Cc1ccc2c(c1)OCO2	/	-17%	0%	-9%	4%
CC(=O)N1c2ccc(S(=O)(=O)N3CCC(C(=O)Nc4cccc(F)c4)CC3)cc2CC1C (configuration not stated)	2%	?	16µM*	?	11%
Cc1cc(C(=O)O[C@H]2[C@H](Cc3ccccc3)NS(=O)(=O)[C@H]3C[C@@H]4C=C[C@]23O4)ccc1[N+](=O)[O-]	3%	?	?	/	/
CCCCCSc1nnc(-c2cc(Br)ccc2N)c(=O)[nH]1	1%	-23%	-22%	-16%	32%
CCOC(=O)c1c(C)oc2nc(C)nc(NCCCN3CCN(c4ccc(F)cc4)CC3)c12	3%	21µM*	21µM*	/	/
CCCCC(=O)NNC(=O)c1c(O)c2ccccc2[nH]c1=O	?	?	-22%	10%	9%
CCOc1cc(/C=N/N=C2/NC(=O)C(CC(=O)O)S2)ccc1OCc1ccc(Cl)cc1Cl (configuration not stated)	20µM*	-13%	?	-4%	-22%
O=C(Cc1ccccc1)N[C@H](c1ccccc1)P(=O)(O)CO	-2%	3%	-3%	-4%	2.8µM*
CC#CCN1c2ccccc2[C@]23C[C@@H](C(=O)OC)N(C(C)=O)C2=NC(C(=O)OC)=C(C(=O)OC)[C@H]13	10%[12.3 µM]	-16%	20%	-5%	18%
O=C(N=C1SC2CS(=O)(=O)CC2N1Cc1ccc(F)cc1)C1CC1 (configuration not stated)	3%	-2%	-16%	-12%	-9%
CC(C)(C)OC(=O)N1CCC[C@H]1c1nnc(SCC(=O)Nc2cccc(Cl)c2)o1	3%	-9%	2%	-4%	-1%
O=C(CN1C(=O)C2C3C=CC(C3)C2C1=O)OCC(=O)c1ccc(Cl)cc1 (configuration not stated)	0%	15%	-10%	/	/
